PubChem BioAssay AID1159580 (chemical genetic matrix, 2015)
Values joined by “and” are separate entries in the source; they are usually repeats but may differ in a detail not shown here. Identical values can stand only once. Screen size: about 5,500 compounds; about 2,000 (36%) were called active. About 18% were inconclusive and are not listed. Rule as the data show it: active = normalized growth mostly below about 0.91 (no sharp cut-off); inconclusive = no clear call, values can overlap the other calls; inactive = mostly above about 0.92. The list shows a part of the results.

Assay: chemical genetic growth profiling, strain panel (AID 1159580);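 also: tested at 20 µM; growth read once vehicle control cultures reached saturation at 30 °C; 1 = growth at the plate median or of vehicle wells; lower values mean less growth of the strain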
Conditions: S. cerevisiae deletion strains, growth OD

Measured: normalized growth

COc1ccccc1N1CCN(CCCNc2cc(=O)n(C)c(=O)n2C)CC1
inactive: locus YAL013W, strain DEP1, stronger effect = lower value 0.976 | locus YAL021C, strain ccr4, stronger effect = lower value 0.998 | locus YAL026C, strain drs2, stronger effect = lower value 1.02 | locus YAL030W, strain snc1, stronger effect = lower value 1.01 | locus YAL040C, strain CLN3, stronger effect = lower value 1 | locus YBL061C, strain skt5, stronger effect = lower value 1.01 | locus YBR009C, strain hhf1, stronger effect = lower value 1 | locus YBR021W, strain FUR4, stronger effect = lower value 1.05 | locus YBR023C, strain chs3, stronger effect = lower value 1.02 | locus YBR171W, strain sec66, stronger effect = lower value 1.02 | locus YBR229C, strain ROT2, stronger effect = lower value 0.952 | locus YBR231C, strain swc5, stronger effect = lower value 1.01 | locus YBR279W, strain paf1, stronger effect = lower value 1.01 | locus YCL011C, strain gbp2, stronger effect = lower value 1.01 | locus YCL016C, strain dcc1, stronger effect = lower value 1.01 | locus YCL029C, strain bik1, stronger effect = lower value 0.984 | locus YCL061C, strain MRC1 (second series), stronger effect = lower value 1 | locus YCL061C, strain MRC1, stronger effect = lower value 1.02 | locus YCL069W, strain vba3, stronger effect = lower value 1.02 | locus YCR088W, strain abp1, stronger effect = lower value 1.01 | locus YDL005C, strain med2, stronger effect = lower value 1.02 | locus YDL035C, strain GPR1, stronger effect = lower value 0.986 | locus YDL040C, strain nat1, stronger effect = lower value 0.994 | locus YDL074C, strain BRE1, stronger effect = lower value 0.961 | locus YDL101C, strain DUN1, stronger effect = lower value 0.959 | locus YDL134C, strain PPH21, stronger effect = lower value 0.984 | locus YDL185W, strain tfp1, stronger effect = lower value 0.961 | locus YDL192W, strain arf1, stronger effect = lower value 0.99 | locus YDR001C, strain nth1, stronger effect = lower value 1.01 | locus YDR069C, strain doa4, stronger effect = lower value 1.01 | locus YDR101C, strain arx1, stronger effect = lower value 0.994 | locus YDR137W, strain rgp1, stronger effect = lower value 1.03 | locus YDR150W, strain NUM1, stronger effect = lower value 0.968 and 1.01 | locus YDR159W, strain sac3, stronger effect = lower value 1 | locus YDR162C, strain NBP2, stronger effect = lower value 0.962 | locus YDR195W, strain ref2 1.01 | locus YDR297W, strain sur2, stronger effect = lower value 1.01 | locus YDR318W, strain mcm21, stronger effect = lower value 1.01 | locus YDR334W, strain swr1, stronger effect = lower value 1.02 | locus YDR335W, strain msn5, stronger effect = lower value 1.02 | locus YDR363W, strain ESC2, stronger effect = lower value 1 | locus YDR388W, stronger effect = lower value 0.998 | locus YDR392W, strain spt3, stronger effect = lower value 0.944 | locus YDR502C, strain sam2, stronger effect = lower value 1 | locus YEL003W, strain gim4, stronger effect = lower value 1.01 | locus YEL037C, strain rad23, stronger effect = lower value 1.01 | locus YEL061C, strain CIN8 (second series), stronger effect = lower value 1.01 | locus YEL061C, strain CIN8, stronger effect = lower value 0.986 | locus YER002W, strain NOP16, stronger effect = lower value 0.991 | locus YER015W, strain faa2, stronger effect = lower value 1.02 | locus YER016W, strain bim1, stronger effect = lower value 1.02 | locus YER110C, stronger effect = lower value 0.994 | locus YER111C, strain swi4, stronger effect = lower value 1 | locus YER155C, strain BEM2 (second series), stronger effect = lower value 1.02 | locus YER155C, strain BEM2, stronger effect = lower value 0.993 | locus YER167W, strain BCK2, stronger effect = lower value 0.98 | locus YFR010W, strain ubp6, stronger effect = lower value 1.02 | locus YGL078C, strain dbp3, stronger effect = lower value 0.99 | locus YGL086W, strain mad1, stronger effect = lower value 1.01 | locus YGL167C, strain pmr1, stronger effect = lower value 1.01 | locus YGL173C, strain kem1, stronger effect = lower value 1.01 | locus YGL227W, strain vid30, stronger effect = lower value 1.01 | locus YGL240W, strain doc1, stronger effect = lower value 0.996 | locus YGL248W, strain PDE1, stronger effect = lower value 0.974 | locus YGL253W, strain hxk2, stronger effect = lower value 1.01 | locus YGR078C, strain PAC10, stronger effect = lower value 0.981 and 0.985 | locus YGR135W, strain pre9, stronger effect = lower value 0.985 | locus YGR229C, strain SMI1, stronger effect = lower value 1.01 | locus YGR252W, strain gcn5, stronger effect = lower value 1.05 | locus YHR013C, strain ard1, stronger effect = lower value 1.01 | locus YHR027C, strain rpn1, stronger effect = lower value 1.01 | locus YHR030C, strain SLT2, stronger effect = lower value 0.983 | locus YHR079C, strain IRE1 (second series), stronger effect = lower value 1 | locus YHR094C, strain hxt1, stronger effect = lower value 0.992 | locus YHR129C, strain ARP1, stronger effect = lower value 0.988 | locus YHR142W, strain chs7, stronger effect = lower value 1.01 | locus YHR200W, strain rpn10, stronger effect = lower value 0.994 | locus YIL066C, strain RNR3, stronger effect = lower value 0.985 | locus YIL073C, strain SPO22, stronger effect = lower value 0.998 | locus YIL125W, strain kgd1, stronger effect = lower value 0.997 | locus YIR030C, strain dcg1, stronger effect = lower value 0.983 | locus YJL092W, strain hpr5, stronger effect = lower value 1.01 | locus YJL095W, strain BCK1 (second series), stronger effect = lower value 1.01 | locus YJL095W, strain BCK1, stronger effect = lower value 1 | locus YJL115W, strain asf1, stronger effect = lower value 1.03 | locus YJL129C, strain trk1, stronger effect = lower value 1.05 | locus YJL134W, strain LCB3, stronger effect = lower value 0.98 | locus YJL154C, strain vps35, stronger effect = lower value 1.02 | locus YJL164C, strain tpk1, stronger effect = lower value 1.01 | locus YJL166W, strain qcr8, stronger effect = lower value 1.01 | locus YJL168C, strain set2, stronger effect = lower value 0.998 | locus YJL187C, strain SWE1 (second series), stronger effect = lower value 0.978 | locus YJL187C, strain SWE1, stronger effect = lower value 1.01
